The results in this text go back to PubChem BioAssay (NCATS).

Assay [1] concerns the target Beta-2 adrenergic receptor (Homo sapiens) (UniProt P07550). Description: qHTS validation assay of beta-arrestin-biased ligands of beta2-adrenergic receptor (AID 485366). The note with it: cell-based beta-arrestin recruitment to ADRB2, qHTS; series mostly up to 46.1 µM. In outline:
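Arrestin-recruitment (Tango) reporter: ligand-bound beta2-AR recruits beta-arrestin, releasing tTA, which upregulates luciferase. Titrations of up to 46 microM incubated 18 hr at 37 degrees C before luminescent readout.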
For orientation: qHTS replaces the single test concentration by a dilution series.

Assay [2] can be described thus: Quantitative high throughput screen for delayed death inhibitors of the malarial parasite plastid, 96 hour incubation (AID 488745). Further: nearly all actives have a fitted effect of over 70% in size. The note with it: Plasmodium falciparum growth; series mostly up to 28.7 µM. The method, boiled down:
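P. falciparum carrying an integrated firefly luciferase reporter, grown in erythrocytes (2% hematocrit, 0.1% parasitemia final) in RPMI 1640/0.5% Albumax, was exposed to compound for 96 h (two generations) at 37 C, 5% CO2. Luminescence decrease indicated growth inhibition.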

Assay [3] has as its target Thioredoxin reductase 1, cytoplasmic (Rattus norvegicus) (UniProt O89049). As to the kind of experiment: qHTS Assay for Substrates of Mammalian Selenoprotein Thioredoxin Reductase 1 (TrxR1) (AID 488772).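 Further: NADPH fluorescence in the first read after selenite addition and not the 8 min delta; a drop in NADPH fluorescence below the no-compound background marks a TrxR1 substrate.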 The note with it: purified TrxR1, NADPH consumption substrate assay; series mostly up to 57.1 µM. In outline:
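Quantitative HTS in Tris-HCl buffer at pH 7.5 with EDTA and Tween-20, using rat TrxR1, 400 uM NADPH and 400 uM selenite (final). A fall in initial NADPH fluorescence relative to background marked substrate behaviour.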

For assay [4] the target is unchanged. As to the kind of experiment: qHTS Assay for Inhibitors of Mammalian Selenoprotein Thioredoxin Reductase 1 (TrxR1) (AID 488773). Further: nearly all actives have a fitted effect of over 40% in size. Further: potency means the concentration at half of the fitted maximal effect. The note with it: purified TrxR1 enzyme activity; Potency: inhibition; series mostly up to 57.1 µM. In outline: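 Steps: enzyme (90 nM) plus NADPH (400 uM final), 5 min at ~22 deg C; compound added, 15 min; selenite (400 uM final) added; fluorescence followed for 8 min. Concentration-response curves derived from the normalized delta values.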

In assay [5] the target is M-phase phosphoprotein 8 (Homo sapiens) (UniProt Q99549). As to the kind of experiment: qHTS Validation Assay for Inhibitors for MPP8 Chromodomain Interactions with Methylated Histone Tails (AID 488949). Further: nearly all actives have a fitted effect of over 55% in size. Further: potency means the concentration at half of the fitted maximal effect. The note with it: AlphaScreen MPP8 binding to H3K9me3 peptide; series mostly up to 57.1 µM. The method, boiled down: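 Disruption of the preformed MPP8–trimethyl-H3K9 peptide complex (both 50 nM, 30 min, RT) is measured after 30 min compound exposure, using AlphaScreen proximity beads; aurintricarboxylic acid titration serves as plate control.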
Sequence of M-phase phosphoprotein 8 (Homo sapiens) (Q99549 whole entry, looked up): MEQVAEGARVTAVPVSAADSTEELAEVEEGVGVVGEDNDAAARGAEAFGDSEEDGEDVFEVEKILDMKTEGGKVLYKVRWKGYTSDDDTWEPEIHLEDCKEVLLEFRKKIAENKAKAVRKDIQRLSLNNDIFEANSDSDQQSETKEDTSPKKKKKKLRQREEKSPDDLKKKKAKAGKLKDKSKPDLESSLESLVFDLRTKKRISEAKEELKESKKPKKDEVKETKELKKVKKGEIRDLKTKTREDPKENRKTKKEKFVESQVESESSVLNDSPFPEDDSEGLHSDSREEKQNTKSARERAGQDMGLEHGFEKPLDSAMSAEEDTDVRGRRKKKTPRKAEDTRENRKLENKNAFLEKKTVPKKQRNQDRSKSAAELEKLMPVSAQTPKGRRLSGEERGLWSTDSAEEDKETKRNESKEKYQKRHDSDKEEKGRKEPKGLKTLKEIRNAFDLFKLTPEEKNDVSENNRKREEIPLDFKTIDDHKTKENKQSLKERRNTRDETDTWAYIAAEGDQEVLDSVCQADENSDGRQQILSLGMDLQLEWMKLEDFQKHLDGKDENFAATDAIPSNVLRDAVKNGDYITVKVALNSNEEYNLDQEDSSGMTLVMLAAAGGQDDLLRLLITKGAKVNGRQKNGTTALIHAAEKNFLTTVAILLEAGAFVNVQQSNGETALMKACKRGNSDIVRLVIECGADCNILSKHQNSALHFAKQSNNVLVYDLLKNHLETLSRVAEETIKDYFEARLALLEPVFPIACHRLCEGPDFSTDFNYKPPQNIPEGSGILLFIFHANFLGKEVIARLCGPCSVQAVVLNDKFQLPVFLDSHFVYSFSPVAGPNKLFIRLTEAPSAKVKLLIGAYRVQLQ

Assay [6] has as its target Chromobox protein homolog 1 (Homo sapiens) (UniProt P83916). As to the kind of experiment: qHTS Validation Assay for Inhibitors of HP1-beta Chromodomain Interactions with Methylated Histone Tails (AID 488953).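 Further: loss of AlphaScreen luminescence from HP1-beta binding biotinylated H3K9me3 peptide; nearly all actives have a fitted effect of over 50% in size.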 The note with it: HP1-beta chromodomain / methylated histone peptide binding assay; series mostly up to 114 µM. In outline:
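HP1-beta (50 nM) was preincubated 30 min at room temperature with biotinylated H3(1-18)K9me3 peptide (50 nM) in PBS pH 7.4, 0.01% Tween-20, then with compounds 30 min. AlphaScreen signal was read after streptavidin donor/nickel chelate acceptor beads (10 ug/mL final).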

The target in assay [7] is ATP-dependent 6-phosphofructokinase (Trypanosoma brucei brucei) (UniProt O15648). As to the kind of experiment: qHTS Validation Assay to Find Inhibitors of T. brucei phosphofructokinase (AID 485368). The note with it: T. brucei PFK enzyme assay, qHTS 7-point titration; series mostly up to 57.5 µM. The method, boiled down:
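Steps: substrate mix (0.5 mM F6P, 0.1 mM ATP, MgCl2, TEA pH 8.0); compound; 1.25 nM T. brucei PFK; 45 min RT; ATP depletion 10 min; ADP-to-ATP detection 10 min; luminescence read; curve fitting and classification.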

Assay [8] in a line: Quantitative high throughput screen for delayed death inhibitors of the malarial parasite plastid, 48 hour incubation (AID 488752). Further: nearly all actives have a fitted effect of over 65% in size. The note with it: Plasmodium falciparum growth; series mostly up to 28.7 µM. In outline: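 Erythrocytes infected with P. falciparum carrying an integrated firefly luciferase reporter (2% hematocrit, 0.1% parasitemia final) were exposed to compounds in RPMI 1640/0.5% Albumax for 48 h at 37 C, 5% CO2. Growth inhibition was scored as reduced luminescence.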

For assay [9], the target named is Methanococcus maripaludis chaperonin (MmCpn) (UniProt Q6LX38). Description: High-Throughput Screening for Modulators of Cytosolic Chaperonin Activity: MmCpn Primary Screen (AID 488978). The note with it: Purified MmCpn ATPase activity, ADP HTRF detection, 10 min; series mostly up to 76.9 µM. In outline: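 Measures ATPase turnover of the M. maripaludis chaperonin (50 nM final) against 30 uM ATP over 10 min at 37C, with compound added 5 min beforehand at room temperature. ADP is quantified by HTRF immunodetection.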
Sequence of Methanococcus maripaludis chaperonin (MmCpn) (Q6LX38 1-543): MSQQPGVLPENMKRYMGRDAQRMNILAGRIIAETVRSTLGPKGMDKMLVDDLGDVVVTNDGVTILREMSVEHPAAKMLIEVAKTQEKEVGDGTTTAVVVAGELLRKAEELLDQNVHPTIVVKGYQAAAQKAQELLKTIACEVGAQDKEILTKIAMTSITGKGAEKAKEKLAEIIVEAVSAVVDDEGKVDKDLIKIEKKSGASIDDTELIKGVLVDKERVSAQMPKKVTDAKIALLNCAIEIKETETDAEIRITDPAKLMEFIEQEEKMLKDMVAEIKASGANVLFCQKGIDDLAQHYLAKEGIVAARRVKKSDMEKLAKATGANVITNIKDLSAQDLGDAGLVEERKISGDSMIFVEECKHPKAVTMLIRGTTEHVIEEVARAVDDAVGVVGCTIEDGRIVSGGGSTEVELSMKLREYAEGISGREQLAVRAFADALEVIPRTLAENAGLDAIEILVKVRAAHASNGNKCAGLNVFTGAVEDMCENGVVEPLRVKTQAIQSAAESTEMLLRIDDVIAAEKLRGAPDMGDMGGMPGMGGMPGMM
A general note: Time-resolved FRET reads energy transfer from a long-lived donor to a nearby acceptor.

Assay [10] has as its target Flap endonuclease 1 (Homo sapiens) (UniProt P39748). Description: qHTS Validation Assay for the Inhibitors of Human Flap endonuclease 1 (FEN1) (AID 488816). The note with it: FEN1 nuclease activity, fluorogenic DNA substrate; series mostly up to 57.1 µM. The method, boiled down: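 Human FEN1 (10 nM) preincubated 15 min at room temperature with compounds, then flap DNA substrate added at 50 nM final. Fluorescence read at 0 and 15 min; concentration-response fitted with four-parameter Hill equation.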

Inconclusive results are not listed. More than one record can exist for a structure, and the calls need not agree. Activity calls are given as the source filed them. The call rests on the fitted dose curve; in most records, active means well fitted curve in the direction sought with a large enough effect; inconclusive means small, poorly fitted or top-dose-only effect, or another doubt; inactive means no such curve, though single readings can be large; an effect the other way counts as inactive or inconclusive.

Sequence of Chromobox protein homolog 1 (Homo sapiens) (P83916 whole entry, looked up): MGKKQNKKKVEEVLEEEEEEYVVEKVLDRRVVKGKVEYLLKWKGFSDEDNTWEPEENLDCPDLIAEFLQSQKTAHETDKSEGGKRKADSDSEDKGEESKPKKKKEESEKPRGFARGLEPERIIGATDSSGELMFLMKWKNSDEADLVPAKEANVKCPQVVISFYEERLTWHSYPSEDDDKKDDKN
Sequence of Thioredoxin reductase 1, cytoplasmic (Rattus norvegicus) (O89049 whole entry, looked up): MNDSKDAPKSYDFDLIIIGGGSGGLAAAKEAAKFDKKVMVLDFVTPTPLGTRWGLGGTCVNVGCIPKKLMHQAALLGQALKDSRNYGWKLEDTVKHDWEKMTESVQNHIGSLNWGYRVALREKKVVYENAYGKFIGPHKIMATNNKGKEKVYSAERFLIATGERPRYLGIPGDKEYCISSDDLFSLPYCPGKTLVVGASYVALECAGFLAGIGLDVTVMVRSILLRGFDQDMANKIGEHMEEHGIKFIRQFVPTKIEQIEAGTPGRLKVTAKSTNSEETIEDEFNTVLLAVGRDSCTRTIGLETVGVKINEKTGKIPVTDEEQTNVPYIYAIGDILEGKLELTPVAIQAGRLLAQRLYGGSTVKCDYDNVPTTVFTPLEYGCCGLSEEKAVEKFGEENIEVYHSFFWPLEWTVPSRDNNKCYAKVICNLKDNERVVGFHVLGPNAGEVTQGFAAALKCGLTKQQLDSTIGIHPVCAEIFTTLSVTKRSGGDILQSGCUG
Sequence of Beta-2 adrenergic receptor (Homo sapiens) (P07550 whole entry, looked up): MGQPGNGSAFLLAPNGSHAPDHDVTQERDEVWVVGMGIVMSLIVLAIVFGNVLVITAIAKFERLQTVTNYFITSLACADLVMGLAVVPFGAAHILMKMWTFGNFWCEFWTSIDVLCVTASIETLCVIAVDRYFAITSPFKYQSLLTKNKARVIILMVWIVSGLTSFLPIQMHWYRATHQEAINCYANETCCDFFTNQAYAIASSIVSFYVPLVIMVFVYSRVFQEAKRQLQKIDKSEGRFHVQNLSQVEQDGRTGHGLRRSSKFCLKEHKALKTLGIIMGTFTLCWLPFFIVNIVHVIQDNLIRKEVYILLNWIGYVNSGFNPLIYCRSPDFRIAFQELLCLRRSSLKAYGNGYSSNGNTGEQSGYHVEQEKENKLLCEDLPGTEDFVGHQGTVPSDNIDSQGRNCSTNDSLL
Sequence of Flap endonuclease 1 (Homo sapiens) (P39748 whole entry, looked up): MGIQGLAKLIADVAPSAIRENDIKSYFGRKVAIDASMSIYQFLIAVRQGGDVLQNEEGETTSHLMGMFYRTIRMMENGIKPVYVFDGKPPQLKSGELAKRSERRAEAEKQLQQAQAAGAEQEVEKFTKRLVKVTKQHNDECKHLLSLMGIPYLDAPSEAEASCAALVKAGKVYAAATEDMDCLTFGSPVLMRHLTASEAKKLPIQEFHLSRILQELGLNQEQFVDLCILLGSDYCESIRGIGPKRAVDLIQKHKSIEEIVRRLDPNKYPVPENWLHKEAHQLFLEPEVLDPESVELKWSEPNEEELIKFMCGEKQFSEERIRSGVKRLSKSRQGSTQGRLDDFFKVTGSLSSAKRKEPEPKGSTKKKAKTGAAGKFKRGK
Sequence of ATP-dependent 6-phosphofructokinase (Trypanosoma brucei brucei) (O15648 whole entry, looked up): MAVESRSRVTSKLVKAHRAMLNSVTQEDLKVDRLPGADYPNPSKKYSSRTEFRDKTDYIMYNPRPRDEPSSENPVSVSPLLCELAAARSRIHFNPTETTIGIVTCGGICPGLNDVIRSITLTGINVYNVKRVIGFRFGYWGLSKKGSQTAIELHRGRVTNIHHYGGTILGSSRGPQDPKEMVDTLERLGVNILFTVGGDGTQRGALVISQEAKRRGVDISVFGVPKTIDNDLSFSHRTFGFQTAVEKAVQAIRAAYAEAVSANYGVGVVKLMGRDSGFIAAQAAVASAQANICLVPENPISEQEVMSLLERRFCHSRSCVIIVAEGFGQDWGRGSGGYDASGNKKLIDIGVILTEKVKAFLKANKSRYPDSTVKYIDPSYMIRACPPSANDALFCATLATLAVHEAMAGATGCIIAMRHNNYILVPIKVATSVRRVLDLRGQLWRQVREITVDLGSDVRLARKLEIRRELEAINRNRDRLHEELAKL

As for `Nc1ccc2c3c(cccc13)C(=O)NC2=O`, the result in assay [1] and in [3] was inactive. Moreover, the Potency entry in [2], in assay [4], in assay [5] and in assay [6] was “inactive” throughout.
For `CC(C)NC[C@H](O)COc1ccc(CC(N)=O)cc1`, the Potency result in assay [7], in assay [2], in [8], in assay [4] and in assay [6] was “inactive” each time. The call in [3] and in [9] was inactive.
On to `OC[C@H]1O[C@H](n2cnc3c(N[C@H]4CCC[C@@H]4O)ncnc32)[C@H](O)[C@@H]1O`, for which the result in assay [1], in assay [3] and in assay [9] was inactive. Also, the Potency result in assay [4], in assay [10], in assay [5] and in [6] was “inactive” in each case.
For `C[C@](Cc1ccc(O)c(O)c1)(NN)C(=O)O`, the result in assay [1] and in assay [3] was inactive. Also, the Potency in assay [4] is 8.44 µM (active). The Potency entry in assay [5] and in assay [6] was “inactive” throughout.
Regarding `CCCc1c(-c2ccc(O)cc2)nn(-c2ccc(O)cc2)c1-c1ccc(O)cc1`, the result in assay [1], in assay [3] and in [9] was inactive. The Potency result in assay [4] and in assay [5] was “inactive” throughout.
Regarding `C=CCN1CCc2c(cc(O)c(O)c2Cl)C(c2ccccc2)C1` (centres undefined), the molecule was called inactive in assay [1], in assay [3] and in assay [9]. Besides, the Potency entry in assay [10] was “inactive”. Besides, the Potency in [5] was 39.8 µM (active) and inactive.
For the molecule `O=C(O)/C(=C/c1c(C(=O)O)[nH]c2cc(Cl)cc(Cl)c12)c1ccccc1`, the outcome in assay [1] and in [3] was inactive. Further, the Potency entry in [10] and in assay [5] was “inactive” throughout.
In the case of `O=C(N[C@@H](Cc1ccccc1)C(=O)CCl)OCc1ccccc1`, the call in assay [1], in [3] and in assay [9] was inactive. In addition, in assay [4], the Potency is 21.2 µM (active). For the same molecule, the Potency result in [10], in assay [5] and in assay [6] was “inactive” each time.
As for `C[C@H]1CC2C3CCC4=CC(=O)C=C[C@]4(C)[C@@]3(Cl)[C@@H](O)C[C@]2(C)[C@@]1(O)C(=O)CO` (some centres undefined), the outcome in assay [1], in assay [3] and in [9] was inactive. For the same molecule, the Potency result in assay [4], in assay [10] and in assay [5] was “inactive” throughout.
`OC1(c2ccc(Cl)cc2)CCN(Cc2c[nH]c3ccccc23)CC1`: the outcome in assay [1], in assay [3] and in assay [9] was inactive. Also, in assay [4], the Potency entry was “inactive”.
Turning to `CSc1nc(N)c2ncn([C@@H]3O[C@H](COP(=O)(O)OP(=O)(O)O)C(O)[C@H]3O)c2n1` (some centres undefined), the call in assay [1], in assay [3] and in [9] was inactive. The Potency entry in assay [4], in assay [10], in [5] and in [6] was “inactive” in each case.
`CN(CC[C@@H](Oc1ccc(C(F)(F)F)cc1)c1ccccc1)CC(=O)O`: the call in [1], in [3] and in assay [9] was inactive. The Potency result in assay [10], in [5] and in [6] was “inactive” in each case.
On to `Oc1ccc(Cn2cc[nH]c2=S)cc1`, for which the call in [1], in assay [3] and in [9] was inactive. The Potency result in assay [4] and in [5] was “inactive” each time.
